test system: Plasmodium falciparum; assay: GSK_TCMDC: Inhibition of Plasmodium falciparum 3D7 in whole red blood cells, using parasite LDH activity as an index of growth. Test compounds present at 2uM; assay type: functional

Row | SMILES | Inhibition
1 | CS(=O)(=O)Nc1cccc(-c2cnc3[nH]cc(-c4ccc(C(=O)O)c(F)c4)c3c2)c1 | 99%
2 | COc1ccc(-c2ccc(NC(=O)c3cccc(C#N)c3)cc2)cc1CN(C)C.O=C(O)C(F)(F)F | 100%
3 | Cc1cc(=NN=Cc2ccc(F)cc2)c2ccc(C(F)(F)F)cc2[nH]1 | 95%
4 | Brc1ccsc1-c1nc(NCCC(c2ccccc2)c2ccccc2)no1 | 94%
5 | CCN1CCC(N(Cc2ccc(-c3ccc(C(F)(F)F)cc3)cc2)C(=O)Cn2c(CCc3cccc(F)c3F)cc(=O)c3c2CCCC3)CC1.O=C(O)C(O)C(O)C(=O)O | 100%
6 | CC1(C)N=C(N)N=C(NOCc2ccc(Cl)c(Cl)c2)N1 | 96%
7 | COc1ccc(Cc2c(C)nc3nc(N)nc(N)c3c2C)cc1.Cl | 93%
8 | Cc1[nH]c(C)c(-c2ccc(Oc3ccc(O)cc3)cc2)c(=O)c1Cl | 91%
9 | Nc1nc(N)c2c(Oc3cccnc3)cccc2n1 | 93%
10 | CN1CCN(c2ccc3[nH]c(-c4ccc(Cc5cc(Cl)ccc5OCc5ccccc5)o4)nc3c2)CC1.Cl | 100%
11 | COc1ccc(-c2ccc(NC(=O)c3ccc(C#N)cc3)cc2)cc1CN1CCN(C)CC1.O=C(O)C(F)(F)F | 93%
12 | O=C(Nc1ccc2c(c1)OCO2)NC1CCN(c2ccnc(Nc3ccc(F)cc3)n2)C1 (stereo not given) | 100%
13 | COc1cc(CNC[C@@H](O)[C@H](Cc2ccccc2)NC(=O)c2cc(C3CCCC3)cc(N3CCCCS3(=O)=O)c2)cc(OC)c1.Cl | 98%
14 | CC(C)(C)OC(=O)[C@H](CC(N)=O)NC(=O)c1ccc(-c2ccc(-c3nc4cc(C(F)(F)F)ccc4[nH]3)s2)cc1 | 94%
15 | COc1ccc(C(=O)C2CCN(CCCCNC(=O)c3ccc(NC(=O)c4ccc(Cl)cc4)cc3)CC2)c(OC)c1 | 98%
16 | Cc1ccc2nc(C)n(C3CCN(C(=O)C4(c5ccccc5)CC4)CC3)c2c1 | 100%
17 | COc1ccc(CNCc2ccsc2)cc1-c1ccc(OC)c(S(=O)(=O)NCCN2CCCC2)c1.O=C(O)C(F)(F)F | 97%
18 | Br.CC(CON1C(N)=NC(N)=NC1(C)C)Cc1ccc(Cl)cc1Cl (stereo not given) | 92%
19 | CCOC(=O)C(=O)N1c2ccc(OCC)cc2-c2c(ssc2=S)C1(C)C | 99%
20 | CC1(C)N=C(N)N=C(N)N1c1ccc(Cl)c(Cl)c1.Cl | 95%

Row | SMILES | Inhibition
21 | O=C(Nc1ccon1)c1cc(-c2cccnc2)nc2ccc(Cl)cc12 | 98%
22 | N#CCSc1nnc(-c2ccccc2)c2ccccc12 | 84%
23 | CCCCNCc1ccc(-c2nc(CN(CCCn3ccnc3)C(=O)C3COc4ccccc4O3)cs2)cc1.O=C(O)C(F)(F)F (stereo not given) | 93%
24 | CCNc1cc(C(=O)N[C@@H](Cc2ccccc2)[C@H](O)CNC2CC3CCC2C3)cc(N2CCCCS2(=O)=O)c1.Cl (stereo not given in full) | 99%
25 | CC(O)C(C)(CO)NCc1ccc2c3c(cccc13)-c1ccccc1-2.Cl (stereo not given) | 95%
26 | Br.CC1(C)N=C(N)N=C(N)N1OCC1COc2ccccc2O1 (stereo not given) | 96%
27 | CCCCCOc1ccc(C(O)C(CN2CCCCC2)c2ccccc2)cc1.Cl (stereo not given) | 98%
28 | O=C(NCc1cccc(F)c1)Nc1cccc(-c2cccc(-c3nc4ccccc4[nH]3)c2)c1 | 96%
29 | Cc1nc2ccccc2c(=O)n1/N=C/c1ccccc1[N+](=O)[O-] | 94%
30 | CCOc1ccc(Br)cc1/C=C/C(=O)Nc1ccc2c(c1)CCCN(C)C2.O=C(O)C(F)(F)F | 90%
31 | O=C(Cc1cccc2ccccc12)NC1CCN(c2ccnc3cc(Cl)ccc23)C1.O=C(O)C(F)(F)F (stereo not given) | 82%
32 | Cl.NC(=O)c1sc(-n2cnc3ccc(OCC4CCNCC4)cc32)cc1OCc1ccccc1C(F)(F)F | 100%
33 | COc1ccccc1-n1ccnc1SCC(=O)Nc1cccc(C(F)(F)F)c1 | 95%
34 | Cc1cnccc1/C=C/c1cccc(OCCCN2CCc3ccc(S(C)(=O)=O)cc3CC2)c1 | 92%
35 | CC(C)NCc1ccc(-c2cccc(-c3nc4ccccc4[nH]3)c2)cc1.O=C(O)C(F)(F)F | 100%
36 | CN(C)c1ccc2nc(N)nc(N)c2c1Cl.Cl | 98%
37 | Cc1ccc(CNC(=O)c2cc3c(=O)n4cccc(C)c4nc3n(CCN3CCOCC3)c2=N)cc1 | 97%
38 | COc1c(C2CCN(CCN3CCC(NC(=O)c4ccc(-c5ccc(C(F)(F)F)cc5)cc4)CC3)CC2)ccc2c1CCCC2 | 82%
39 | CCN(CC)Cc1cc(NC(=O)c2ccccc2O)ccc1Oc1ccc(Cl)cc1.Cl | 98%
40 | Cc1cc(C(=O)N[C@H]2CCN(Cc3ccc(OCCCN(C)C)cc3)C2)ccc1Br.O=C(O)C(F)(F)F | 97%

— ChEMBL document CHEMBL1157539, “Thousands of chemical starting points for antimalarial lead identification” (Nature, 2010)
